Results with a measured potency or affinity are listed apart. Unmarked numbers belong to inactive results.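 How the source made its calls: active means toxic compound whose fitted half-effect dose of signal loss is at most twice its top tested dose; inconclusive means flat fit losing 30 to 70% signal, or poor fit; inactive means the rest.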
Assay: HeLa cell viability loss – plate reader, dry powder, cytotoxicity control, dose response (AID 651946)
Conditions: ATP luminescence (CellTiter-Glo), 48 h; series mostly up to 26 µM; activity change, negative = cytotoxicity: at the top concentration

| SMILES | activity change, negative = cytotoxicity |
| --- | --- |
| c1ccc(CSc2nnc(-c3cc4ccccc4o3)o2)cc1 | 5.73% |
| c1ccc(CCc2nnc(-c3ccccc3)o2)cc1 | 13% [at 12 µM] |
| Fc1ccccc1-c1nnc(SCc2ccccc2)o1 | 2.75% |
| c1ccc(CSc2ncc(-c3ccccc3)o2)cc1 | 6.4% |
| Fc1ccc(Cn2cc(CSc3nnc(-c4ccc(F)cc4)o3)nn2)cc1 | -3.32% |
| c1ccc(CSc2nnc(-c3cccnc3)o2)nc1 | 16.6% |
| Fc1ccccc1CSc1nnc(-c2ccccc2)o1 | 0.588% |
| COc1ccc(CSc2nnc(-c3ccc(Cl)cc3)o2)nc1 | -4.32% |
| FC(F)(F)c1cccc(-c2nnc(SCc3ccccc3)o2)c1 | 6.67% |
| c1ccc(-c2nnc(SCC3CC3)o2)cc1 | 1.63% |
| COc1ccccc1-c1nnc(SCc2ccccc2)o1 | -6.55% |
| c1ccc(-c2nnc(SCc3cccnc3)o2)cc1 | 11.6% |
| CS(=O)(=O)c1cccc(CSc2nnc(-c3ccccc3)o2)c1 | -5.96% |
| Fc1ccc(CSc2nnc(-c3cccnc3)o2)cc1 | 12.1% |
| Cc1nnc(SCc2ccccc2)o1 | -5.66% |
| CSc1nnc(-c2ccccc2)o1 | 5.47% [at 120 µM] |
| c1ccc(CSc2nnc(-c3ccccn3)o2)cc1 | -8.45% |
| FC(F)(F)Oc1cccc(CSc2nnc(-c3ccccc3)o2)c1 | 2.07% |
| CN(C)CCSc1nnc(-c2ccccc2)o1 | 1.24% |

| SMILES | activity change, negative = cytotoxicity |
| --- | --- |
| CS(=O)(=O)c1ccccc1CSc1nnc(-c2ccccc2)o1 | -6.14% |
| CS(=O)(=O)c1ccc(-c2nnc(SCc3ccccc3)o2)cc1 | -16.9% |
| Fc1ccc(-c2nnc(SCc3cn(-c4ccccc4)nn3)o2)cc1 | -16% |
| N#Cc1ccc(CSc2nnc(-c3ccccc3)o2)cc1 | -5.77% |
| FC(F)(F)c1cccc(CSc2nnc(-c3ccccc3)o2)c1 | 1.42% |
| [O-][n+]1ccccc1CSc1nnc(-c2ccccc2)o1 | 5.5% |
| c1ccc(CSc2nnc(-c3ccco3)o2)cc1 | 9.18% |
| Clc1ccc(CSc2nnc(-c3ccccc3)o2)cc1 | -9.93% |
| CC(C)c1nnc(SCc2ccccc2)o1 | 8.34% |
| Cc1cccc(CSc2nnc(-c3ccccc3)o2)c1 | -5.41% |
| Fc1ccc(-c2nnc(SCc3cn(Cc4ccccc4)nn3)o2)cc1 | 3.95% |
| c1ccc(Cn2cc(CSc3nnc(C4CCCC4)o3)nn2)cc1 | -10.8% |
| c1ccc(-c2nnc(SCc3ccncc3)o2)cc1 | 4.81% |
| c1ccc(CSc2nnc(-c3ccc(-c4ccccc4)cc3)o2)cc1 | -7.34% |
| CCSc1nnc(-c2ccccc2)o1 | -0.855% |
| c1ccc(CSc2nnc(-c3cccnc3)o2)cc1 | 8.35% |
| c1ccc(-c2nnc(SCCN3CCN(c4ccccc4)CC3)o2)cc1 | -6.89% |
| c1ccc(CSc2nnc(C3CCCCC3)o2)cc1 | 8.12% |
